The whole screen tested about 59,000 compounds, of which about 6,500 (11%) were called active. Inconclusive results (about 15%) are left out. Cut-off read from the data, not from the text of the source: active = max dye-equivalent concentration above about 10 nM; inconclusive = mostly about 1.1 nM to 9.6 nM; inactive = weaker than that. Only a selection was taken, and actives are over-represented in it overall.

A short description of the assay: qHTS Assay for Spectroscopic Profiling in A350 Spectral Region. The settings on record: Compound autofluorescence, 340/450 nm, Alexa 350 dye-equivalents; active compounds read high.
Regarding `CCOc1ccc(CNC(=O)C2CCC(=O)N2C2CCCC2)cc1OC` (stereo not given), the max dye-equivalent concentration entry was “inactive”.
For `c1cc(-n2cnnn2)ccc1NC1=NCCC1`, the max dye-equivalent concentration result is “inactive”.
Under `O=C(NCc1cccs1)C1CCN(S(=O)(=O)c2ccc3c(c2)OCCO3)CC1` stands “inactive”.
Under `Cn1c(=O)c2[nH]c(NCC3CCCO3)nc2n(-c2ccccc2)c1=O` (stereo not given) stands 11 nM (active); under `COc1ccccc1N1CCN(Cc2nnnn2CCc2ccccc2)CC1`, “inactive”.
With `COC(=O)N1CCC2(CCCN(Cc3ccccc3OC)C2)CC1`, the max dye-equivalent concentration entry was “inactive”.
On to `Nc1ccc(SCCN2C(=O)c3ccccc3C2=O)cc1`, for which the max dye-equivalent concentration result is “inactive”.
`CCCCn1nnnc1NCc1cc(OC)c(OC)c(OC)c1`: the max dye-equivalent concentration result was “inactive”.
`Cc1cccc(NC(=O)CSc2nc3c(c(=O)[nH]2)CCC3)c1C`: the max dye-equivalent concentration entry was “inactive”.
Turning to `CC1(C)Cc2ccccc2-c2nc(CN3CCOCC3)[nH]c(=O)c21`, the max dye-equivalent concentration entry is “inactive”.
Consider `NC(=O)CSc1oc(-c2cccs2)nc1S(=O)(=O)c1ccccc1`, for which the max dye-equivalent concentration result is “inactive”.
As to `CCCCCCn1c(CN2CCCC(C)C2)nc2c1c(=O)n(C)c(=O)n2C` (stereo not given), the max dye-equivalent concentration entry was “inactive”.
For `Cc1cc(NC(=O)CCC(=O)N(c2ccccc2)C(C(=O)NC2CCCC2)c2ccncc2)no1` (stereo not given), the max dye-equivalent concentration entry was “inactive”.
Consider `COCCn1c(=O)c(-c2cccs2)nc2cnc(N3CCN(C)CC3)nc21`, for which the max dye-equivalent concentration is 17 nM (active).
`COC(=O)COc1ccc2oc(=O)cc(C)c2c1`: the max dye-equivalent concentration is 28 nM (active).
Under `CC(=O)c1ccc(N2C(=NC(=O)C(C)C)SC3CS(=O)(=O)CC32)cc1` (stereo not given) stands “inactive”.
On to `Cc1nnc2sc(-c3ccco3)nn12`, for which the max dye-equivalent concentration result is “inactive”.
With `COc1cccc(-c2cc(NCCc3c[nH]c4ccc(OC)cc34)ncn2)c1`, the max dye-equivalent concentration result was “inactive”.
For `O=C(NC1CC2CCCC(C1)N2C(=O)N1CCCCC1)C1CCCCC1` (stereo not given), the max dye-equivalent concentration entry is “inactive”.
In the case of `Cc1cccc(N)c1SC1CCCCC1O` (stereo not given), the max dye-equivalent concentration result is “inactive”.
Regarding `Cc1cc(N2CCCCC2)nc2ccc(Cc3ccc4nc(N5CCCCC5)cc(C)c4c3)cc12`, the max dye-equivalent concentration was 43 nM (active).
With `COc1ncc2nc(-c3ccc(Cl)cc3)c(=O)n(C)c2n1`, the max dye-equivalent concentration is 34 nM (active).
Under `COC(=O)c1ccc(NC(=O)CSc2nnc(CNc3ccc(OC)cc3)n2C)cc1` stands “inactive”.
With `O=C(O)c1ccc(C(=O)c2ccccc2C(=O)O)cc1C(=O)O`, the max dye-equivalent concentration result was “inactive”.
In the case of `COCC(=O)N1CCC2(CCCN(c3ccccc3)C2)CC1`, the max dye-equivalent concentration result was “inactive”.
Under `CN(C)CC/C=C1\c2ccccc2CSc2ccccc21` stands “inactive”; under `Cc1cc(=O)oc(C)c1C(=O)NC1CC(C)(C)NC(C)(C)C1`, “inactive”; under `COc1ccc(OCC(=O)N2CCN(C(=O)COc3ccccc3)CC2)cc1`, “inactive”.
As for `COC(=O)COc1ccc(S(=O)(=O)N2CCOCC2)cc1`, the max dye-equivalent concentration result was “inactive”.
As to `CS(=O)(=O)N(C(=O)NC(=O)NC1CCS(=O)(=O)C1)C1CCCCC1` (stereo not given), the max dye-equivalent concentration entry is “inactive”.
Under `Cc1nonc1OCCn1nnnc1N` stands “inactive”; under `Cc1ccc(S(=O)(=O)N2CCN(C(=O)CCC(=O)NC3CCCc4ccccc43)CC2)cc1` (stereo not given), “inactive”.
As for `COc1ccc2[nH]c(=O)c(CN(Cc3nnnn3CCc3ccccc3)CC3CCCO3)cc2c1` (stereo not given), the max dye-equivalent concentration was 300 nM (active).
Regarding `CC(C)NS(=O)(=O)c1ccc(CCC(=O)N2CCOCC2)cc1`, the max dye-equivalent concentration entry was “inactive”.
As to `Cc1ccc2nc(-c3ccc(SCC(=O)Nc4cc(C)on4)nc3)[nH]c2c1`, the max dye-equivalent concentration is 30 nM (active).
As to `Cc1ccnc(NC(=O)c2ccc(NC(=O)c3ccco3)cc2)c1`, the max dye-equivalent concentration result is “inactive”.
For the compound `CCOC(=O)c1cc(C)sc1NC(=O)C1CCC1`, the max dye-equivalent concentration result is “inactive”.
In the case of `O=S(=O)(c1cccs1)N1CCN(Cc2ccccc2)CC1`, the max dye-equivalent concentration entry is “inactive”.
Then `Cc1noc(C)c1COC(=O)Cn1c(C)nc2ccccc21`, with “inactive”.
Regarding `COC(=O)c1ccccc1NC(=O)C1CCN(S(=O)(=O)c2cc(OC)ccc2OC)CC1`, the max dye-equivalent concentration entry was “inactive”.
Take `O=C(Nc1nc2cc3c(cc2s1)OCCO3)c1cccc(S(=O)(=O)N2CCOCC2)c1`: the max dye-equivalent concentration is 15 nM (active).
Regarding `Cc1ccn2cc(C(=O)NC3CCN(Cc4ccccc4)CC3)nc2c1`, the max dye-equivalent concentration entry was “inactive”.
As to `CCN(Cc1ccncc1)C(=O)c1cccc(S(=O)(=O)N2CCOCC2)c1`, the max dye-equivalent concentration result was “inactive”.
Regarding `Cc1ccc(F)cc1NC(=O)c1cccc(N(C)C)c1`, the max dye-equivalent concentration result was “inactive”.
Under `CC(Oc1ccc(Cl)cc1)C(=O)Nc1ncccn1` (stereo not given) stands “inactive”; under `Cc1ccc(S(=O)(=O)NC(=O)NN2C[C@H]3CCC[C@@H]3C2)cc1`, “inactive”; under `O=C(Nc1cccc(-c2nnc(-c3ccccc3)o2)c1)C1CCCO1` (stereo not given), “inactive”.
Under `O=C(NCc1cn2ccsc2n1)Nc1cccc(Cl)c1` stands “inactive”.
Regarding `c1ccc2[nH]c(NCCN3CCOCC3)nc2c1`, the max dye-equivalent concentration entry was “inactive”.
Under `CCOC(=O)N1CCN(C(=O)c2ccc(S(=O)(=O)c3ccc(C)cc3)c(NC(C)=O)c2)CC1` stands “inactive”.
In the case of `Cc1ccc2c(CSc3nncs3)cc(=O)oc2c1`, the max dye-equivalent concentration result was “inactive”.
`Cc1ccc(-n2nc3cc(Cl)c(NC(=O)c4ccco4)cc3n2)cc1`: the max dye-equivalent concentration is 52 nM (active).
As for `CC(Sc1nc2ccccc2c(=O)n1Cc1ccco1)C(=O)c1ccccc1` (stereo not given), the max dye-equivalent concentration result was “inactive”.
In the case of `CN1C(=O)c2ccc(NC(=O)C3CCCCC3)cc2C1=O`, the max dye-equivalent concentration was 320 nM (active).
Then `COc1cccc(Oc2ccc(N)cc2)c1`, with “inactive”; and `Cn1c(=O)[nH]c(=O)c2c1nc(NCCCn1ccnc1)n2Cc1cccc(Br)c1`, with “inactive”.
Turning to `COc1ccc(NS(=O)(=O)c2ccc(NC(=O)C(C)(C(F)(F)F)C(F)(F)F)cc2)nn1`, the max dye-equivalent concentration was 23 nM (active).
For the compound `CC1(C)SC2c3ccccc3C(=O)N2[C@@H]1C(=O)NCc1ccco1` (stereo not given in full), the max dye-equivalent concentration entry was “inactive”.
Then `COc1ccc2c(CC(=O)Nc3nnc(C4CC4)s3)coc2c1`, with 12 nM (active); and `CCCOC(=O)Cc1c(O)c2ccccc2[nH]c1=O`, with “inactive”.

Values taken from PubChem BioAssay AID590 (National Center for Advancing Translational Sciences (NCATS), 2007).
